MCF10A rereplic: induces DNA re-replication in MCF 10a normal breast cells; MCF 10A DNA re-replication, Hoechst nuclear intensity, 48 h; Potency, µM (titrated, usually from 46.1 µM), for inactives: at the highest dose activity, positive = re-replication, most hits filed as activators; actives 2.9% (n = 350,000); also: % of control where 0% means no effect; nearly all actives have a fitted effect of over 50% in size
HT1080 IDH1KD tx: kills HT-1080 cells with IDH1 knockdown. HT-1080 IDH1 knockdown viability, ATP luminescence, 48 h. Potency, µM (highest dose often 46.1 µM), inactives show at the top dose activity, negative = toxicity, hits mostly cytotoxic. actives 2% (n = 360,000);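 also: 0% = DMSO wells and -100% = cell-free medium wells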
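After a 2 h attachment period, IDH1KD HT-1080 cells took pin-transferred compound for 48 h at 37 °C; ATP-based luminescence after 10 min room-temperature reagent incubation reported viability.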
KB-V1 MDR tox: KB-V1 MDR subline cytotoxicity | KB-V1 MDR cells viability, CellTiter-Glo, 72 h | Potency, µM (doses to about 46.1 µM), actives largely listed as cytotoxic | actives 3.4% (n = 400,000); also: % is scaled to controls: 0 for no effect and ±100 for the full control effect; nearly all actives have a fitted effect of over 60% in size
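KB-V1 cells (P-gp-expressing MDR subline of KB-3-1) in phenol-red-free DMEM with 10% FBS were exposed to library compounds over a concentration series for 72 h at 37 degrees C. Viability read by CellTiter-Glo luminescence; concentration-effect curves fitted after normalization.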
SW480 rereplic: inducers of DNA re-replication in SW480 colon cancer cells; SW480 DNA re-replication, Hoechst DNA content imaging, 48 h; Potency, µM (highest dose often 46.1 µM), for the others: top-dose re-replication activation, usual class: activators; actives 1.8% (n = 340,000); also: % of control where 0% means no effect; nearly all actives have a fitted effect of over 55% in size
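Hoechst fluorescence of nuclei (405 nm excitation, 500-530 nm emission) measured by plate-scanning imager after 48 hr compound exposure at 37 C; re-replication scored as increased number of nuclei with elevated intensity.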
HT1080NT lethal: kills 2HG-producing HT-1080-NT fibrosarcoma cells; HT-1080-NT fibrosarcoma viability, CellTiter-Glo ATP luminescence, 48 h; Potency, µM (doses to about 46.1 µM), without a hit: top-dose activity, negative = less viability, hits mostly cytotoxic; actives 1.6% (n = 360,000);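 also: NT is the 2HG producing partner of a matched IDH1 knockdown line; 0% = DMSO-treated cells and -100% = media-only wells without cells; nearly all actives have a fitted effect of over 55% in size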
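A 48-hour cytotoxicity screen used HT-1080-NT cells plated 2 hours before compound delivery. ATP-based CellTiter-Glo luminescence measured viability, normalized to DMSO and no-cell controls.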
KB-3-1 tox: kills parental KB-3-1 adenocarcinoma cells. KB-3-1 viability, CellTiter-Glo ATP luminescence, 72 h. Potency, µM (highest dose often 46.1 µM), most hits filed as cytotoxic. actives 1.4% (n = 400,000); also: % is scaled to controls: 0 for no effect and ±100 for the full control effect; nearly all actives have a fitted effect of over 60% in size
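Cytotoxicity measured as CellTiter-Glo luminescence after 72 h at 37 C. Compound titrations were pinned onto drug-naive KB-3-1 parental adenocarcinoma cells grown in DMEM with 10% FBS, and normalized data fitted to concentration-response curves.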
The depositor's hits bear a star; i = inactive; ? = inconclusive; · = no result given; [ ] = dose if it differs, or a comment. A selection: hits, their analogues and other compounds. The true share with any hit is near 7.9%. Calls follow the shape of the dose curve; as a rule, active = well fitted curve in the direction sought with a large enough effect; inconclusive = small, poorly fitted or top-dose-only effect, or another doubt; inactive = no such curve, though single readings can be large; an effect the other way counts as inactive or inconclusive. Potency is read from the fitted curve at half-maximal effect.

SMILES | MCF10A rereplic | HT1080 IDH1KD tx | KB-V1 MDR tox | SW480 rereplic | HT1080NT lethal | KB-3-1 tox
Cn1c(SCc2cccc([N+](=O)[O-])c2)nc2ccccc2c1=O | ? | ? | 2.6µM* | 11% | ? | ?
O=C(Nc1ccc2ccccc2c1)Nc1nnc(-c2ccc(Cl)cc2)s1 | · | · | i | · | · | i
COc1ccc(CCNC(=O)C2CCCN(S(=O)(=O)N3CC(C)CC(C)C3)C2)cc1OC (stereo not given) | 8% | 16% | ? | -18% | 9% | i
Cc1c(C(=O)Nc2ccc(Cc3ccncc3)cc2)cccc1[N+](=O)[O-] | 19% | ? | i | -2% | ? | i
O=C(CN1CCC(n2nnc3cc(F)ccc32)CC1)N1CCc2ccccc2C1 | 5.2µM* | ? | ? | ? | -30% | i
Cc1ccc(CN2CC(C(=O)N3CCN(S(=O)(=O)c4cc(C)ccc4C)CC3)CC2=O)cc1 (stereo not given) | 15% | 1% | i | 1% | 0% | i
O=C1N(c2ccccc2C(F)(F)F)O[C@]1(c1ccccc1)C1CCCCC1 | 18µM* | -12% | i | 13µM* | -15% | i
CN(C)CCCNC(=S)NCC(c1ccc(Cl)cc1Cl)c1c[nH]c2ccccc12 (stereo not given) | ? | 16µM* | i | 0% | 21µM* | i
Cc1ccccc1C(=O)N1CCN(c2ccc(NC(=O)CSc3ccc(Cl)cc3)cc2)CC1 | ? | ? | ? | -4% | -25% | 18µM*
COc1ccc(CN2C(=O)c3ccccc3C(/C=N/OCc3ccc(Cl)cc3)C2=O)cc1 (stereo not given) | 19% | ? | ? | ? | -30% | ?
CCOC(=O)c1[nH]c(C)c(C(=O)Nc2ccc(Cl)cc2)c1C | -2% | 9% | i | 1% | 6% | i
Cc1cccc(C(=O)Oc2ccc(/C=N/O)cc2)c1 | 1% | -21% | i | 5% | -5% | i
Cc1ccc(C(=O)NCc2ccc(N3CCN(C(=O)OC(C)(C)C)CC3)cc2)cc1 | 7% | 10% | 3.7µM* | -10% | 7% | i
CCOc1ccc(-c2nc(-c3ccc(OC)cc3)no2)cc1OCC | 3% | 7% | 13µM* | -10% | 9% | i
O=C(Nc1ccccc1)c1snc2c(=O)[nH]cnc12 | -3% | 10% | 4.1µM* | -121% | 11% | ?
Oc1c(C(c2ccccc2Cl)N2CCCC2)ccc2cccnc12 (stereo not given) | ? | ? | i | -4% | ? | 13µM*
Cc1[nH]n(-c2ccccc2)c(=O)c1N=Nc1ccc2c(c1)OCCO2 | -13% | 15% | i | -2% | 11% | i
COc1cccc(CNC23CC4CC(CC(C4)C2)C3)c1OCc1ccccc1 | 29% | -12% | 21µM* | ? | -25% | ?
Cc1cc(C)c2nc(-c3ccccn3)cc(C(=O)NCc3ccc(S(N)(=O)=O)cc3)c2c1 | 13µM* | · | i | -2% | · | i
CNC(=S)NNC(=O)c1oc2nc(-c3ccccc3)cc(C)c2c1N | 2.6µM* | -28% | i | 6.5µM* | -23% | i
O=C(COc1ccc(Cl)cc1Cl)N1CCCN(C(=O)COc2ccc(Cl)cc2Cl)CC1 | ? | ? | 8.2µM* | ? | -27% | ?
O=C(c1ccc(F)cc1)N1CCN(c2cc(N3CCCCC3)c(F)cc2[N+](=O)[O-])CC1 | 30% | ? | 9.2µM* | 13% | 0%[9.24 µM] | i
O=C(O)c1ccc(Nc2nc3ccccc3nc2NS(=O)(=O)c2ccc(F)cc2)cc1 | 23µM* | -5% | i | -15% | -11% | i
CCOc1ccc(Nc2nc(N)nc(CSC(=S)N3CCOCC3)n2)cc1 | 3% | -13% | ? | 3% | -1% | i
OC(CNCCc1ccc(C(F)(F)F)cc1)COc1ccc2ccccc2c1 (stereo not given) | 5.8µM* | -7% | ? | ? | 3% | ?
SMILES | MCF10A rereplic | HT1080 IDH1KD tx | KB-V1 MDR tox | SW480 rereplic | HT1080NT lethal | KB-3-1 tox
CC(C)NC(=S)N1CCN(S(=O)(=O)c2cccc(C(F)(F)F)c2)CC1 | 1% | -4% | i | -8% | -1% | i
CCc1ccc(CN(C)C(=O)CCc2nc3ccccc3n(-c3ccc(OC)cc3)c2=O)cc1 | ? | 15µM* | 12µM* | ? | -13% | i
O=C(Nc1c(C(=O)c2ccc(F)cc2)oc2ccccc12)c1cc(-c2ccccc2)on1 | · | · | i | · | · | i
COc1ccccc1N1CCN(C(=O)c2cc3c(C)nc4ccccc4c3o2)CC1 | 22% | -24% | ? | 0% | ? | ?
COc1ccc(CN2CCC(C(=O)NC(C)c3cccc4ccccc34)CC2)cc1 (stereo not given) | · | -14% | i | · | -16% | i
COc1ccc([C@H]2CC(=O)C=C(c3ccc(Cl)cc3C)C2)cc1 | 18µM* | 0% | ? | ? | 5% | ?
COc1cc(CNc2ccc(N3CCN(C(C)=O)CC3)cc2)ccc1OCc1ccccc1 | 9% | -24% | 7.3µM* | 2% | -11% | ?
CCOC(=O)C1=CCC(c2cccc(Cl)c2)N(S(=O)(=O)c2ccc(C)cc2)C1 (stereo not given) | · | ? | ? | · | -18% | i
N#CCC(=O)Nc1ccc(C(=O)OC(C(=O)Nc2cc(C(F)(F)F)ccc2Cl)c2ccccc2)cc1 (stereo not given) | ? | -28% | 15µM* | ? | -4% | ?
Cc1onc(-c2ccccc2)c1C(=O)Nc1sc2c(c1C#N)CCC2 | ? | ? | 4.6µM* | ? | 13µM* | ?
CCN(CC)S(=O)(=O)c1cc(OC)ccc1N=Nc1ccc(O)c2ncccc12 | 5% | ? | i | ? | ? | i
Cc1cc(C)c(Cn2c(=O)[nH][nH]c2=O)cc1Cn1c(=O)[nH][nH]c1=O | · | 0% | i | · | 0% | i
CCN(CC)S(=O)(=O)c1ccc2oc(C(=O)N3CCc4ccccc4C3)c(C)c2c1 | 19% | 8% | 9.2µM* | -2% | 6% | ?
Nc1c(Cl)cnn(-c2ccccc2)c1=O | -2% | 1% | i | 4% | 0% | i
CCCNC(=O)C1=CC(c2ccc3c(c2)OCO3)=NS(=O)(=O)N1C | · | · | i | · | · | i
CCN1CCN(CCC(=O)Nc2ccc(Br)c(C)c2)CC1 | ? | -15% | i | ? | 1% | i
Cc1ccc2nc(-c3ccc(NS(=O)(=O)c4ccc(F)cc4)cc3)sc2c1 | 15µM* | ? | i | ? | ? | i
CCOC(=O)c1ccc(NC(=O)Nc2nncs2)cc1 | · | 0.92µM* | 0.33µM* | · | 1.2µM* | ?
Cc1c(C(=O)N2CCc3ccccc3C2)oc2ccc(Br)cc12 | ? | -3% | i | -41% | -4% | i
Cc1nn(-c2ccc(N3CCOCC3)nn2)c(C)c1CCC(=O)NCc1ccc(Cl)cc1 | · | · | i | · | · | i

Screens from PubChem.
